Assay results taken from PubChem BioAssay (Tox21).
Values joined by “and” are separate entries in the source; they are usually repeats but may differ in a detail not shown here. Equal values may be shown once. Inconclusive results are not listed. Active and inactive are the calls of the source. Unless noted, calls follow the shape of the dose curve; as a rule, active = well fitted curve in the direction sought with a large enough effect in the repeat runs; inconclusive = weak or mixed curves; inactive = no such curve, though single readings can be large; an effect the other way counts as inactive or inconclusive.

Tests used:
[1] = qHTS assay to identify small molecule antagonists of the estrogen related receptor (ERR) signaling pathway from Tox21 library - cell viability counter screen (AID 1224834); also: nearly all actives have a fitted effect of over 30% in size; also: potency is read from the fitted curve at half-maximal effect
In short: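 CellTiter-Fluor fluorescence, read after 30 min at 37 C, measures viability of ERR cells. Cells plated at 2,000/well and incubated 6 h before pin-tool compound addition, then exposed 17.5 hours at 37 C.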

[2] = biological target: Luciferin 4-monooxygenase (Photinus pyralis) (UniProt P08659); assay: qHTS assay to identify small molecule inhibitors of firefly luciferase (AID 1224835); also: series mostly up to about 120 µM; nearly all actives have a fitted effect of over 25% in size
Sequence of Luciferin 4-monooxygenase (Photinus pyralis) (P08659 whole entry, looked up): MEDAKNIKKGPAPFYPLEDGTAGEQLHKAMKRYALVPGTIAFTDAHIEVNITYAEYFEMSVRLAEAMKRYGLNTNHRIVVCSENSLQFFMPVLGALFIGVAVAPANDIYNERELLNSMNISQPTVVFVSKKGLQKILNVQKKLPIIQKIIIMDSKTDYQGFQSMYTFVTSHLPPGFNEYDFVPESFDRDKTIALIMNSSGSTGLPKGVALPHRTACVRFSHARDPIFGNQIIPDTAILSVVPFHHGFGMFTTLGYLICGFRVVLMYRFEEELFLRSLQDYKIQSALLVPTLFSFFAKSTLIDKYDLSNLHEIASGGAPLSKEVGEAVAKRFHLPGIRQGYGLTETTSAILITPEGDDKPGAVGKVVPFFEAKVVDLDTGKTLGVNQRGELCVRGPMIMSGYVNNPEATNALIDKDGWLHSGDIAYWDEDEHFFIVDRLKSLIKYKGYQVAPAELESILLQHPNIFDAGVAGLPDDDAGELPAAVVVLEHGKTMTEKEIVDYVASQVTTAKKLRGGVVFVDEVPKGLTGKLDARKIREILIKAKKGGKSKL
In short: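 Inhibition of purified Photinus luciferase is measured by luminescence. Substrate levels (D-luciferin, ATP) sit at their KM values. Each compound is tested in a concentration series.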

[3] = qHTS assay to identify small molecule agonists of the constitutive androstane receptor (CAR) signaling pathway - cell viability counter screen (AID 1224836); also: nearly all actives have a fitted effect of over 45% in size; also: potency is read from the fitted curve at half-maximal effect
In short: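 Multiplexed viability check: HepG2-CYP2B6-hCAR cells, 15-point compound dosing, 0.75 uM PK11195 final, 23 h at 37 C, CellTiter-Fluor fluorescence.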

[4] = biological target: Nuclear receptor subfamily 1 group I member 3 (Homo sapiens) (UniProt Q14994); assay: qHTS assay to identify small molecule agonists of the constitutive androstane receptor (CAR) signaling pathway (AID 1224839); also: nearly all actives have a fitted effect of over 15% in size; also: potency is read from the fitted curve at half-maximal effect
Sequence of Nuclear receptor subfamily 1 group I member 3 (Homo sapiens) (Q14994 whole entry, looked up): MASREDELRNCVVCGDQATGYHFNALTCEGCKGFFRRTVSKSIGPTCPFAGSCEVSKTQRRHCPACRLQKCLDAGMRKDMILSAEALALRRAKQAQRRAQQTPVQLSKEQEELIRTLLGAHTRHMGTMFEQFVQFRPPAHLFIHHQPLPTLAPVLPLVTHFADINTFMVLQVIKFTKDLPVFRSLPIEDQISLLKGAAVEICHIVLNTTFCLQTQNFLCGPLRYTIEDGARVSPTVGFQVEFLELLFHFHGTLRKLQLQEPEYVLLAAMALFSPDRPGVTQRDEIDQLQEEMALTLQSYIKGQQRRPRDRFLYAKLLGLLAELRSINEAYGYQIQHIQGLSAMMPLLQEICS
In short: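 Using human hepatoma HepG2 cells engineered with hCAR and a CYP2B6-2.2kb reporter, 15-concentration compound series were incubated 24 h alongside PK11195 at 0.75 uM final, with luminescence quantified afterwards.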

[5] = qHTS assay to identify small molecule antagonists of the estrogen related receptor signaling pathway with the pleiotropic PPARgamma coactivator (PGC) from Tox21 10K library - cell viability counter screen (AID 1224840; active = well fitted cell-killing curve with a large enough effect in the repeat runs, not every such curve was filed as active; also: nearly all actives have a fitted effect of over 40% in size; also: potency is read from the fitted curve at half-maximal effect)
In short: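 Counter-screen for cytotoxicity: after 17.5 h compound exposure at 37 C, CellTiter-Fluor reagent added to PGC/ERR cells for 30 min and fluorescence read. Cells were seeded at 2,000 per well 6 h before dosing.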

[6] = biological target: Thyrotropin receptor (Homo sapiens) (UniProt P16473); assay: qHTS assay to identify small molecule agonists of the thyroid stimulating hormone receptor (TSHR) signaling pathway (AID 1224843; calls by dose curve; also: nearly all actives have a fitted effect of over 45% in size)
Sequence of Thyrotropin receptor (Homo sapiens) (P16473 whole entry, looked up): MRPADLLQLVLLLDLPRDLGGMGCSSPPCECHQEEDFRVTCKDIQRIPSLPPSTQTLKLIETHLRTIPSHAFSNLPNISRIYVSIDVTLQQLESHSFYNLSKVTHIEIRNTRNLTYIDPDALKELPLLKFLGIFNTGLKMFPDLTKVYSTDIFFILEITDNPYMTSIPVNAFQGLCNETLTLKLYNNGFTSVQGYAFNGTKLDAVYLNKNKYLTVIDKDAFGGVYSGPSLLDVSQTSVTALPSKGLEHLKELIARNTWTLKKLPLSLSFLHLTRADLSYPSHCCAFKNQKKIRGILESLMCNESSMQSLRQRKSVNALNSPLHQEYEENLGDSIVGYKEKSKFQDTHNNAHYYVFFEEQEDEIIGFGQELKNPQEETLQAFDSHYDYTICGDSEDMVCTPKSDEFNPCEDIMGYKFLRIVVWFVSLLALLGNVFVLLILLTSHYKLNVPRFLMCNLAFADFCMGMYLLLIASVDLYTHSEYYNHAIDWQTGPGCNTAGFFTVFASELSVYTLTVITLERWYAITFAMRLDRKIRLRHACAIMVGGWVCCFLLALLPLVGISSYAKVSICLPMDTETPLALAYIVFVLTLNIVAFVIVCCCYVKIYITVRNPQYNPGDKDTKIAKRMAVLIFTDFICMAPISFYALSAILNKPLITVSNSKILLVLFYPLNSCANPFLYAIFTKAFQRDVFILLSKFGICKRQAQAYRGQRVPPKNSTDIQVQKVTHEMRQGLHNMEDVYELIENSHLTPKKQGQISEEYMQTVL
In short: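 Agonist activity read as cAMP rise via d2/cryptate HTRF competition, 1 h room-temperature detection, in HEK293 cells expressing TSHR. Fifteen-point titrations, each run in triplicate, with a 30 min room-temperature incubation beforehand.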

[7] = biological target: Nuclear receptor subfamily 1 group I member 3 (Homo sapiens) (UniProt Q14994); assay: qHTS assay to identify small molecule antagonists of the constitutive androstane receptor (CAR) signaling pathway (AID 1224838);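 also: HepG2 cells stably expressing hCAR with CYP2B6 luciferase reporter stimulated by CITCO; nearly all actives have a fitted effect of over 40% in size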; also: potency is read from the fitted curve at half-maximal effect
In short: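 Antagonism measured as luciferase signal (ONE-Glo, 30 min, room temperature) in CAR-stimulated cells: HepG2-CYP2B6-hCAR double-stable line exposed 24 hr at 37 C to compound in a 15-point series plus 50 nM CITCO.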

[8] = qHTS assay to identify small molecule antagonists of the constitutive androstane receptor (CAR) signaling pathway - cell viability counter screen (AID 1224837); also: nearly all actives have a fitted effect of over 45% in size; also: potency is read from the fitted curve at half-maximal effect
In short: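 Cytotoxicity counter-screen: CellTiter-Fluor fluorescence after 23 h compound exposure (15-point qHTS) in double-stable HepG2-CYP2B6-hCAR cells, with 50 nM CITCO added.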

[9] = qHTS assay to identify small molecule antagonists of the estrogen related receptor signaling pathway with the pleiotropic PPARgamma coactivator (PGC) from Tox21 10K library (AID 1224841; call rule not given here; also: actives are mostly falling curves and most rising ones were filed inactive; nearly all actives have a fitted effect of over 50% in size; also: potency is read from the fitted curve at half-maximal effect)
In short: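 Luminescence (One-Glo, 30 min at room temperature) after 18 h compound treatment at 37 C of PGC/ERR reporter cells plated at 2,000 cells/well and settled 6 h beforehand.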

[10] = qHTS assay to identify small molecule agonists of the estrogen related receptor signaling pathway with the pleiotropic PPARgamma coactivator (PGC) from Tox21 10K library (AID 1224842); also: nearly all actives have a fitted effect of over 15% in size
In short: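 Luminescence from One-Glo (30 min, room temperature) measured after PGC/ERR cells had 18 h at 37 C with pinned compound (23 nL in DMSO). Cells had been seeded at 2,000 per well and pre-incubated 6 h.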

Measured: Potency

CN(C)CCc1c[nH]c2ccccc12
inactive: [1] | [2] | [3] | [4] | [5] | [6]

CCNc1nc(NC(C)C(C)C)nc(SC)n1 (configuration not stated)
active: [4] 48.6 µM
inactive: [1] | [2] | [3] | [7] | [5]

CCN(CC)CCN1C(=O)CN=C(c2ccccc2F)c2cc(Cl)ccc21
not listed: [4] | [7]
inactive: all other assays above

[O-][Cl+3]([O-])([O-])O
inactive: [1] | [2] | [3] | [5]

COc1ccc2c3c1O[C@H]1[C@H](O)CC[C@H]4[C@@H](C2)N(C)CC[C@@]341
inactive: [1] | [2] | [3] | [4] | [5]

CNC(=O)O/N=C(\C)C(C)S(C)(=O)=O (configuration not stated)
not listed: [4] | [7]
inactive: all other assays above

O=S(=O)(O)F
not listed: [8] | [9] | [10]
inactive: all other assays above

Nc1nc(N)nc(Cl)n1
not listed: [8] | [9] | [10]
inactive: all other assays above

N#Cc1ccc(N(CC(N)=O)CC(F)(F)F)cc1C(F)(F)F
inactive: [1] | [2] | [3] | [8] | [5]

Clc1cc(Cl)c(-c2cc(Cl)c(Cl)cc2Cl)cc1Cl
inactive: [1] | [2] | [3] | [5]

CCN(CC)C(=S)S
inactive: [2]
active: [1] 54.9 µM and 13.6 µM and 24.3 µM | [3] 54.9 µM and 12.1 µM and 19.3 µM | [8] 13.6 µM and 17.2 µM | [5] 30.9 µM and 6.08 µM and 13.7 µM

CC(C)NCC(O)c1ccccc1Cl (configuration not stated)
not listed: [6] | [8]
inactive: all other assays above

CC(Cl)CCl (configuration not stated)
inactive: [1] | [2] | [3] | [4] | [5] | [6]

CCCCN(CCCC)C(=S)[S-].CCCCN(CCCC)C(=S)[S-].[Ni+2]
active: [9] 0.237 µM
inactive: [1] | [2] | [3] | [5] | [10]

CCC(C)Br (configuration not stated)
inactive: [1] | [2] | [3] | [4] | [5] | [6]

CC(Cc1ccc(O)cc1)NCC(O)c1cc(O)cc(O)c1 (configuration not stated)
inactive: [1] | [2] | [3] | [4] | [5]

C=Cc1cccc(CCl)c1
inactive: [1] | [2] | [3] | [4] | [5]

CCCCN(CCCC)C(=S)S
not listed: [4] | [6] | [7]
inactive: all other assays above

O=C1C[C@@H]2OCC=C3CN4CC[C@]56c7ccccc7N1[C@H]5[C@H]2[C@H]3C[C@H]46
inactive: [1] | [5] | [10] | [6]

O=[N+]([O-])c1cc(C(F)(F)F)c(Cl)c([N+](=O)[O-])c1Nc1ncc(C(F)(F)F)cc1Cl
active: [1] 27.3 µM | [3] 15.4 µM | [8] 15.4 µM | [7] 13.7 µM | [5] 8.63 µM
inactive: [4]

[C-]1=CC=CC1.[Cl][Zr+2][Cl].c1cc[cH-]c1
inactive: [1] | [3] | [8] | [5]
